# According to PubChem BioAssay:
# Several values for one entry are separate records, joined by “and”; a condition that tells them apart may be missing. Equal values may be shown once. Activity calls are given as the source filed them.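 The calls were made as follows, unless noted: active = compounds whose cell count with miR-34 switched on is under 0.7 times the count with it off; inactive = the rest.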
# Assays:
# [1] = Wnt pathway potentiators raising nuclear beta-catenin – imaging, WNT3A-conditioned medium, mouse C2C12, NPC library, primary screen (AID 1117326; in the data active = nuclear beta-catenin stimulation mostly above about 4.2%, no sharp cut-off; inactive = mostly below about 10%; also: reference of the scale not given here); details: stronger effect = higher value
# [2] = stimulators of insulin release from INS-1E, primary screen, cell-based, 5 mM glucose, NPC library (AID 1117329;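 active = compound raises insulin release from rat beta cells at 5 mM glucose, no numeric limit stated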; also: reference of the scale not given here); details: rat INS-1E insulin secretion, at 10 µM, stronger effect = higher value
# [3] = growth inhibition of GSK3B-pretreated HCT116 cells – cell-based, CellTiter-Glo, 0.2 to 20 µM (AID 1117336;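 active = compounds lowering colon cancer cell viability after pretreatment blocking the GSK3B kinase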); details: HCT116 viability after GSK3B inhibitor, at 20 µM, stronger effect = higher value
# [4] = inhibition of endothelial tube formation, primary screen, imaging, VEGF stimulated, CD31 staining, tube area, NPC library (AID 1117340;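 active = compound that reduces growth-factor-driven endothelial tube area in a mixed cell culture, no cutoff stated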); details: VEGF-stimulated ADSC/ECFC co-culture, at 10 µM, stronger effect = higher value
# [5] = GLP1 release stimulators, primary, NCI-H716, NPC library (AID 1117341;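 active = compound raises GLP1 secretion from the human gut endocrine cells, with no numeric limit stated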; also: reference of the scale not given here); details: NCI-H716 cells, at 10 µM, stronger effect = higher value
# [6] = HCT116 colon cancer cell growth inhibition, primary screen, CellTiter-Glo luminescence, NPC library (AID 1117342;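 active = compounds that lower survival of HCT116 colon cancer cells in the luminescence readout, no numeric limit stated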); details: at 20 µM (top of the series)
# [7] = reduced SW480 viability measured with CellTiter-Glo, NPC library, primary (AID 1117343;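 active = compounds that lower viability of the colon cancer cells in the luminescence readout, with no numeric limit stated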); details: CellTiter-Glo luminescence; at 20 µM (top of the series) unless noted
# [8] = NPC library primary testing for decreased DLD-1 cell viability via CellTiter-Glo (AID 1117346;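 active = compounds that lower survival of DLD-1 colon cancer cells in the luminescence readout, no cutoff given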); details: DLD-1 viability, CellTiter-Glo luminescence; at 20 µM (top of the series)
# [9] = viability loss with induced miR-34 in A549 – imaging, A549 dox-inducible miR-34, nuclei and caspase counts, primary screen (AID 1347080); details: A549 miR-34 inducible, Hoechst nuclei count, 48 h
# [10] = blockers of cellular phospholipid synthesis – cell-based, LOPAC library, screen 4, primary screen (AID 1347384; call rule not given here); details: animal cells, phospholipid biosynthesis inhibition screen; at 10 µM
# [11] = galactose survival enhancers in mitochondrial complex I cybrids – cell-based, galactose medium, ATP luminescence, primary screen (AID 1645843;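 active = z-score of at least 1.8 in each of two replicates, scored against plate mean and spread of sample wells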;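 also: positive z means more ATP and so rescue of galactose-driven cybrid death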); details: complex I mutant cybrid cells, 72 h, stronger effect = higher value
# [12] = MELAS cybrid and Rieske KO viability enhancers – cell-based, MELAS cybrids, Rieske KO mouse fibroblasts, CellTiter-Glo, primary screen (AID 1508586;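 active = mean z-score across replicates of 1.96 or higher in either the MELAS or the Rieske mutant cell line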;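 also: z relative to plate mean and SD of compound and empty wells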); details: low glucose
# [13] = P. berghei load reduction in hepatocytes – cell-based, HepG2, luciferase luminescence, HepG2 viability, primary screen (AID 624349; in the data active = parasite load remaining mostly below about 12%, no sharp cut-off; inactive = mostly above about 10%;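 also: 100% = mean of DMSO negative control wells on the same plate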); details: P. berghei liver stage in HepG2, luciferase luminescence, concentration not given here; parasite load remaining: stronger effect = lower value; viability: measured here: HepG2 viability without parasites
# [14] = stronger effect = lower value, cell number ratio, induced over uninduced
# [15] = measured here: relative caspase fold change +Dox/-Dox
# [16] = measured here: total cells with miR-34 induction, stronger effect = lower value
# [17] = measured here: total cells without miR-34 induction
# [18] = MELAS cybrid survival, CellTiter-Glo 48 h, stronger effect = higher value
# [19] = Rieske KO mouse fibroblast survival, CellTiter-Glo 72 h
Structure (SMILES),nuclear beta-catenin stimulation ([1]; at 10 µM),"nuclear beta-catenin stimulation ([1]; stimulation, at 2 µM) [%]",insulin secretion stimulation [2],viability decrease [3],tube area decrease [4],GLP1 secretion stimulation [5],inhibition of viability [6],viability decrease (inhibition) [7],viability decrease (inhibition) [8],"fold change [9, 14]","fold change [9, 15]","cell count [9, 16]","cell count [9, 17]",outcome [10],z-score [11],"z-score [12, 18]","z-score [12, 19]",parasite load remaining [13],viability [13]
CCNC(=O)N1CCN(CCCC(c2ccc(F)cc2)c2ccc(F)cc2)CC1,0.3% (inactive),-1.1,1.1% (inactive),50.7% (active),17.1% (inactive),7.1% (inactive),85.2% (active),119% (active),57.7% (active),0.987 (inactive),1.62,6860,6940,inactive,-1.42 (inactive),,,,
O=c1[nH]c(=O)n([C@H]2C[C@H](O)[C@@H](CO)O2)cc1Br,0.6% (inactive),-1.1,0.6% (inactive),17.6% (inactive),54.6% (active),0.6% (inactive),14.8% (inactive),18.4% (inactive),34.2% (inactive),0.769 (inactive),2.25,7520,9790,inactive,5.63 (active),,,,
COc1ccc(CCN(C)CCCC(C#N)(c2cc(OC)c(OC)c(OC)c2)C(C)C)cc1OC (stereo not given),1% (inactive),0.7,0.45% (inactive),-1.5% (inactive),6.2% (inactive),5.2% (inactive),18.9% (inactive),22% (inactive),4.6% (inactive),1.02 (inactive) and 0.953 (inactive),0.481 and 1.24,9650 and 5610,9490 and 5880,inactive,-0.635 (inactive),,,,
Nc1c(CC(=O)O)cccc1C(=O)c1ccccc1,0.8% (inactive),0.5,-0.2% (inactive),-2.3% (inactive),-6.1% (inactive),2.5% (inactive),0.4% (inactive),0.2% (inactive),-11.2% (inactive),0.914 (inactive),0.966,7840,8580,,,-0.237 (inactive),-0.172,,
COC(=O)C(c1ccccc1Cl)N1CCc2sccc2C1 (stereo not given),0.3% (inactive),-0.7,1.9% (inactive),30.5% (inactive),1.2% (inactive),3.9% (inactive),52.7% (active),18.6% (inactive),48.7% (inactive),0.927 (inactive),0.912,7680,8290,,,-0.416 (inactive),0.984,,
CCN(CC)CCCN(c1ccccc1)C1Cc2ccccc2C1,-1.7% (inactive),-1.3,32.5% (active),33.8% (inactive),22.2% (inactive),-4.5% (inactive),50.6% (active),53.5% (active),32.5% (inactive),1.07 (inactive),1.01,8050,7530,inactive,-1.11 (inactive),,,,
Nc1cc(=O)[nH]c(N)n1,1.3% (inactive),1.3,-1.5% (inactive),7.7% (inactive),-14.1% (inactive),-2.3% (inactive),-16.3% (inactive),71.1% (active),13.6% (inactive),0.958 (inactive),1.28,9880,10300,inactive,0.355 (inactive),,,,
CCN1CCc2nc(N)oc2CC1,-1.7% (inactive),0.3,0.4% (inactive),2.7% (inactive),1.7% (inactive),-1.2% (inactive),5.2% (inactive),-29.1% (inactive),-18% (inactive),1.02 (inactive),1.71,10300,10100,inactive,0.29 (inactive),,,,
NC(=O)c1cn(Cc2c(F)cccc2F)nn1,0.5% (inactive),2.9,-2.7% (inactive),-3.55% (inactive),-8.7% (inactive),-0.1% (inactive),18.7% (inactive),11.5% (inactive),5.25% (inactive),1.05 (inactive) and 0.933 (inactive),0.739 and 0.557,10500 and 8320,10000 and 8930,inactive,0.155 (inactive),-0.0452 (inactive),-0.156,,
CCn1c(=O)c2c(nc(C=Cc3ccc(OC)c(OC)c3)n2C)n(CC)c1=O,-0.2% (inactive),-0.6,-0.7% (inactive),-2.3% (inactive),14.4% (inactive),-3% (inactive),-3.5% (inactive),4.6% (inactive),-22% (inactive),0.891 (inactive),0.866,8640,9700,,,0.103 (inactive),0.0933,,
COc1cc(C=O)ccc1O,1.6% (inactive),0.8,0.7% (inactive),1.37% (inactive),1.2% (inactive),0.6% (inactive),-10.3% (inactive),49.1% (inactive),3.27% (inactive),0.931 (inactive),0.545,7990,8590,,,-0.504 (inactive),-0.136,,
C[N+](C)(C)CCOC(=O)CCC(=O)OCC[N+](C)(C)C,0.2% (inactive),1.4,0.95% (inactive),14% (inactive),-17.3% (inactive),3.2% (inactive),3.4% (inactive),-16.3% (inactive),3.4% (inactive),0.999 (inactive) and 0.895 (inactive),1.13 and 1.62,9370 and 9270,9380 and 10400,inactive,0.34 (inactive) and -0.11 (inactive),-0.659 (inactive),-1.43,28% (inactive),74.5%
N[C@@H](COP(=O)(O)O)C(=O)O,0.6% (inactive),14.5,2% (inactive),-15.2% (inactive),-20.7% (inactive),-1% (inactive),0% (inactive),-26.4% (inactive),-5.8% (inactive),1.04 (inactive) and 0.898 (inactive),1.02 and 0.718,10100 and 7700,9680 and 8570,inactive,0.485 (inactive),,,,
C(=C\c1ccccc1)/CN1CCN(C(c2ccccc2)c2ccccc2)CC1,1.7% (inactive),0.3,-1.8% (inactive),88.8% (active),26.3% (inactive),-2.7% (inactive),84.4% (active),97.3% (active),99.3% (active),0.969 (inactive) and 0.928 (inactive),1.77 and 1.18,7700 and 8780,7950 and 9460,inactive,-0.01 (inactive),0.0624 (inactive),-0.105,32.6% (inactive) and 111% (inactive),52.6% and 87.5%
CC1=C(CC(=O)O)c2cc(F)ccc2/C1=C\c1ccc(S(C)(=O)=O)cc1,0.1% (inactive),-0.8,-1.1% (inactive),39.5% (inactive),7.6% (inactive),-0.4% (inactive),66.3% (active),88.7% (active),90.1% (active),0.998 (inactive),1.86,9240,9260,inactive,0.795 (inactive),,,,
CC(C)(C)c1ccc(C(=O)CCCN2CCC(OC(c3ccccc3)c3ccccc3)CC2)cc1,0.6% (inactive),11.9,1% (inactive),111% (active),102% (active),6% (inactive),114% (active),133% (active),101% (active),1.42 (inactive),0.93,1290,913,inactive,-0.865 (inactive),,,,
